Shiga toxin inh: blocks Shiga toxin action in Vero cells. inhibition, % at 38.7 µM. actives 9.2% (n = 290,000). Vero cells, Shiga toxin protein synthesis inhibition reporter. AID 2315; in the data active means inhibition mostly above about 28%, no sharp cut-off; inactive means mostly below about 43%; further: 0% is about no effect
FBPA Giardia inh: inhibitors of Giardia lamblia fructose-1,6-bisphosphate aldolase | A8B2U2 | purified Giardia FBPA | Potency, µM (series often up to 59.6 µM), for inactives: at the highest dose activity, negative = inhibition, most hits filed as inhibitors | actives 0.71% (n = 290,000); further: potency means the concentration at half of the fitted maximal effect; on the % scale 0 is the no-effect control and ±100 the full control effect; nearly all actives have a fitted effect of over 55% in size
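40 nM FBPA preincubated 10 min at RT with compound (up to 57.5 uM final), then substrate plus GAPDH/TPI/NAD/arsenate coupling and diaphorase/resazurin added. Fluorescence read after 20 min at RT, 525/598 nm.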
Tb PYK inh: blocks Trypanosoma brucei pyruvate kinase | Q57TT1 | TbPYK enzyme, Kinase-Glo Plus ATP luminescence, 45 min | Potency, µM (top dose mostly 76.8 µM), for inactives: at the highest dose activity, negative = inhibition, most hits filed as inhibitors | actives 0.12% (n = 410,000); further: potency means the concentration at half of the fitted maximal effect; on the % scale 0 is the no-effect control and ±100 the full control effect; nearly all actives have a fitted effect of over 50% in size
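Assay buffer: 50 mM TEA pH 7.2, 100 mM KCl, 10 mM MgCl2, 0.05% BSA, 0.01% Tween-20. Pyruvate kinase from T. brucei plus substrate met compound, then ADP (130 uM final). Luminescence was read post 45 min RT.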
LmPK inh: blocks Leishmania mexicana pyruvate kinase activity; purified LmPK, Kinase-Glo ATP luminescence, 1 h; Potency, µM (titrated, usually from 57.5 µM), for the others: at the top dose activity change, negative = inhibition, actives largely listed as inhibitors; actives 0.37% (n = 290,000); Q27686; AID 1721; further: potency means the concentration at half of the fitted maximal effect; on the % scale 0 is the no-effect control and ±100 the full control effect
Target sequence (Q27686 whole entry, looked up): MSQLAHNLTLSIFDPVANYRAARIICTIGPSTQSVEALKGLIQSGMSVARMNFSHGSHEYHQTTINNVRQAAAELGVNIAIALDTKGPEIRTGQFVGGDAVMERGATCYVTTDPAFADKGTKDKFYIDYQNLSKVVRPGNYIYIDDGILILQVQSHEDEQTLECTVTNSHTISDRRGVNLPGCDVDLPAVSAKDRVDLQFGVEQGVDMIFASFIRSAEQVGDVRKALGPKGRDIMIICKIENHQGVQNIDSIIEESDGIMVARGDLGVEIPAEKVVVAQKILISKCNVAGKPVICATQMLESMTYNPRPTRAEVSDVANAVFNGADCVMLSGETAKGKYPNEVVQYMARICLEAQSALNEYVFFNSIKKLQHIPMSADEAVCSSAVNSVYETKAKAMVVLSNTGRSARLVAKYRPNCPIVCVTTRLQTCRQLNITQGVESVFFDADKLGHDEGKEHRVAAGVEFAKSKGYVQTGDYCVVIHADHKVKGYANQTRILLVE
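Purified LmPK (0.1 nM) converted ADP (0.1 mM) to ATP with PEP (0.5 mM) in imidazole buffer pH 7.2 with KCl and MgCl2, 1 h at room temperature. ATP was read by Kinase-Glo luminescence; data normalized to uninhibited and no-enzyme controls.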
RE007 growth inh: less growth of the S. pombe RE007 Vpr strain. S. pombe RE007 Vpr strain, BacTiter-Glo ATP luminescence, 24 h. Potency, µM (highest dose often 92.2 µM), for the others: top-dose activity change, negative = less growth, usual class: inhibitors. actives 0.21% (n = 360,000). AID 651644; active means well fitted falling curve with a large enough effect; inconclusive means small, poorly fitted or top-dose-only effect; inactive means no such curve, though single readings can be large or run the other way; further: potency means the concentration at half of the fitted maximal effect; on the % scale 0 is the no-effect control and ±100 the full control effect; nearly all actives have a fitted effect of over 50% in size
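Fission yeast strain RE007, carrying one chromosomally integrated HIV-1 vpr copy, was seeded at OD 0.01 in PMG+AL medium with 23 nL pinned compound. After 24 h at 30 °C and 99% humidity, viability was read by BacTiter-Glo luminescence.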
CHX counter: counter-screen for Shiga toxin inhibitors: cycloheximide protein synthesis inhibition. actives 12% (n = 300,000). max response, %. cell reporter, cycloheximide protein synthesis inhibition counterscreen; in the data active means max response mostly above about 13%, no sharp cut-off; inactive means mostly below about 14%; further: read at 38.3 µM for the half of the compounds with a filed dose; 0% is about no effect
Numbers without * were called inactive; ? = inconclusive; nt = not tested or not shown; [ ] = dose if it differs, or a comment. Shown is part of a subset that was picked to be rich in hits. Unless noted, the call rests on the fitted dose curve; in most records, active means well fitted curve in the direction sought with a large enough effect; inconclusive means small, poorly fitted or top-dose-only effect, or another doubt; inactive means no such curve, though single readings can be large; an effect the other way counts as inactive or inconclusive.

SMILES	Shiga toxin inh	FBPA Giardia inh	Tb PYK inh	LmPK inh	RE007 growth inh	CHX counter
COCCNc1ncnc2c1cnn2-c1ccc(Cl)cc1	73*	0%	0%	0%	11%	43*
COc1cc(Nc2ccc(C(=O)O)cc2[N+](=O)[O-])cc(OC)c1	2	5%	-1%	1%	-5%	-4
CC(C)(C)C(=O)/C=c1\[nH]c(=O)/c(=C\c2ccc(F)cc2)s1	18	6%	-4%	-5%	-22%	11*
CCOC(=O)c1c(NC(=O)c2ccc(S(=O)(=O)N3CCC(C)CC3)cc2)sc2c1CCN(C)C2	nt	nt	2%	nt	nt	nt
O=C(COc1cccc2ccccc12)N/N=C/C=C/c1ccccc1	-13	8%	-2%	0%	-2%	-3
CCOc1ccccc1CNC(=O)c1ccc2nc(N3CCC(C)CC3)sc2c1	nt	nt	-2%	nt	nt	nt
COc1ccc(NC(=O)CCn2nc(C)cc2C)cc1	1	-10%	-15%	-1%	10%	7
COc1ccc(OC)c(N/C=C/C(=O)c2ccccc2)c1	-37	-1%	?	?	-16%	-3
Cc1ccc(N=C2NC(=O)/C(=C/c3cccn3C)S2)cc1C	66*	3%	-2%	1%	-15%	32*
COc1ccc(C(=O)Nc2ccc(NC(=O)c3cccs3)cc2)cc1OC	nt	nt	2%	nt	nt	nt
COc1ccc(/C(N)=N/OC(=O)C2CCCCC2)cc1OC	78*	nt	-2%	-5%	-27%	50*
Cn1nnc(NC(=S)NC(=O)c2cc3ccccc3o2)n1	-1	?	-7%	5%	-1%	11*
CSc1ccccc1NC(=O)Nc1cccc(F)c1	41*	-11%	-4%	-28%	-23%	22*
CCOc1ccc(-n2c(=O)cc(N3CCN(c4ccccc4)CC3)[nH]c2=O)cc1	-11	0%	1%	3%	-17%	9
Clc1ccccc1Cn1nnc(-c2cccs2)n1	61*	9%	-6%	6%	4%	29*
CC(C)(C)OC(=O)NCCCCCO	27*	5%	-3%	nt	3%	27*
COc1ccc(-n2c(-c3ccc(Br)cc3)n[nH]c2=S)cc1	nt	22%	?	10µM*	3%	-2
Cc1ccccc1NC(=O)/C(C#N)=C\c1cn(CC(=O)O)c2ccccc12	-16	7%	3%	1%	4%	8
Cc1cccc(Cn2c(-c3cccc(Br)c3)nc3ccccc32)c1	nt	nt	-13%	nt	nt	nt
COc1cc(OC)cc(C(=O)Nc2nnc(SCC(=O)NCc3ccco3)s2)c1	97	nt	-4%	-8%	-4%	34*
Cc1ccc(NC(=O)CSc2ncc3ccccn23)cc1C	130*	-27%	-2%	1%	-9%	39*
c1ccc(-c2ccc(-c3ccccn3)s2)nc1	132*	-7%	-3%	?	-23%	45*
O=C(/C=C/c1ccco1)Nc1ccc2c(c1)OCCO2	69*	-22%	-2%	0%	-14%	30*
COc1ccc(Cc2cnc(N)s2)cc1	24	0%	2%	4%	15%	5
O=C(NC(=S)NCC1COc2ccccc2O1)c1ccccc1 (centres undefined)	11	0%	2%	3%	-24%	7
SMILES	Shiga toxin inh	FBPA Giardia inh	Tb PYK inh	LmPK inh	RE007 growth inh	CHX counter
O=C(N/N=C/c1ccc(Br)cc1)c1ccc(Br)o1	65*	-6%	-6%	-28%	25%	51*
O=C(COC(=O)c1ccco1)c1ccc2ccccc2c1	124	0%	-7%	2%	?	56*
CC1(C(=O)NCCOc2ccccc2Cl)CC1(Cl)Cl (centres undefined)	18	3%	1%	-2%	1%	9
Cc1ccc2sc(NC(=O)CSc3nc(C)cc(C)c3C#N)nc2c1	78*	-1%	7%	-2%	-8%	47*
c1ccc(CNc2ncnc3nc[nH]c23)cc1	17	-4%	-9%	-4%	-12%[18.4 µM]	13
CCOc1cc(CNC(=O)c2ccc3c(c2)NC(=O)C2CCCCN32)cc(OCC)c1OCC (centres undefined)	nt	nt	-1%	nt	nt	nt
CC1CCc2sc(-c3n[nH]c(=S)o3)cc2C1 (centres undefined)	41*	?	?	?	?	19*
CC(C)(C)c1ccc(C(=O)C2CCCN(Cc3ccon3)C2)cc1 (centres undefined)	33*	-13%	1%	4%	-6%	22*
Cc1cc(C)c2c(CN3CCC(C)CC3)cc(=O)oc2c1	61*	-3%	8%	4%	-7%	38*
O=C(NC(=S)Nc1ccccc1[N+](=O)[O-])c1ccccc1Cl	125*	?	-2%	0%	-2%	48*
CC(C)OC(=O)c1ccc2nc3ccccc3nc2c1	125*	3%	-2%	0%	-23%	87*
Cc1cc2oc(=O)cc(CN3CCC(C)CC3)c2c(C)c1Cl	-2	2%	-1%	-1%	-3%	12
CN(C)c1ccc(-c2nnn(Cc3ccccc3Br)n2)cc1	27	4%	-12%	2%	-3%	17*
COc1ccc(C(=O)CNc2ccccc2CO)cc1	111*	-9%	-1%	3%	7%	42*
O=C(NC(Cc1ccccc1)c1ccc2c(c1)OCCCO2)c1ccc(F)cc1 (centres undefined)	30	-6%	31%	-1%	11%	20
CC(=O)N1c2ccccc2C(=O)C1N1CCN(c2ccccc2F)CC1 (centres undefined)	nt	nt	1%[15.4 µM]	nt	nt	nt
Cc1oc(-c2cccc(Br)c2)nc1CN1CCC(C(=O)NCc2ccccc2)CC1	nt	nt	4%[15.4 µM]	nt	nt	nt
O=C(NC1CCSc2ccccc21)c1ccccc1Cl (centres undefined)	37*	nt	-12%	-2%	-2%	39*
Cc1ccc(C)c(N2CCN(CCCNC(=O)c3ccc4nc(N5CCCCC5)sc4c3)CC2)c1	nt	nt	-4%	nt	nt	nt
COc1ccc(N(CC(=O)Nc2cccc(C(C)=O)c2)S(=O)(=O)c2ccccc2)c(OC)c1	nt	nt	-7%	nt	nt	nt
CC(C)CCNC(=O)CN(C(=O)CCC(=O)Nc1ccccn1)c1ccc2c(c1)OCO2	-2	-1%	0%	-3%	6%	-2
Cc1cccc(NC(=O)CSc2nnc(CNC(=O)c3cccs3)o2)c1C	-8	7%	-1%	0%[11.5 µM]	0%	-2
COc1cc(C=C2C(=O)c3ccccc3C2=O)cc(OC)c1	15	7%	-13%	0%	-5%	15
O=C(Cc1ccccc1)NC1CCSc2ccccc21 (centres undefined)	-3	nt	-1%	-2%	-16%	2
